Reference: ChEMBL document CHEMBL3988442, “University of Dundee, Small-Polar-MMV Screening Library” (2021)
Out of some 48,000 compounds screened, about 13,000 (27%) showed an effect of 50% or more. The list shows a part of the results.

system: Wolbachia pipientis; assay: Anti-Wolbachia Cell-Based Screen; format: functional; parameters: scale not given: in the data most compounds retested in dose-response had high values; details: 5 µM

In order of rising “Percent Effect” value:
1. COCCCN(C)C(=O)Cn1cccc(OC)c1=O  -68.57%
2. Cc1ccc(C)c(C(NC2CCCC2)c2cccnc2)c1 (stereo not drawn)  -43.53%
3. O=c1[nH]c(C2CCOC2)nc2cc(F)c(F)cc12 (stereo not drawn)  -25.67%
4. Cc1cnn(CC2CN(CCCS(C)(=O)=O)CCO2)c1 (stereo not drawn)  -24.88%
5. Cn1c(CN2CCOC(Cn3cncn3)C2)nc2ccccc21 (stereo not drawn)  -24%
6. COCc1ccccc1C(=O)NCCCN1CCCC1C(=O)N(C)C (stereo not drawn)  -20.3%
7. CS(=O)(=O)NC[C@H]1Cn2c(-c3ccccc3)cnc2CO1  -16.47%
8. O=C(c1cccnc1-n1cccn1)N1CCN(CC2CC2)CC1  -16.04%
9. Cc1ncsc1CN1C[C@@H]2CCCO[C@@H]2[C@H](N(C)C(C)C)C1.O=C(O)C(F)(F)F.O=C(O)C(F)(F)F  -15.14%
10. O=C(c1ccc(-n2cccn2)cc1Cl)N1CCCC(O)(CO)C1 (stereo not drawn)  -12.88%
11. O=C(c1ncn2c1CNS(=O)(=O)c1ccccc1-2)N1CCCCCC1  -12.52%
12. CC(NC(=O)N(C)Cc1ccsc1)c1nncn1C (stereo not drawn)  -12.05%
13. NC(=O)CC1CCN(C(=O)CCOc2ccc(Cl)cc2)CC1  -10.96%
14. CC(C)=CCCC(C)CN1CCC(n2cc(C(C)(C)O)nn2)CC1 (stereo not drawn)  -10.5%
15. Cc1ccc(CN2CCc3c(nnn3C)C2COCc2ccccc2)s1.O=C(O)C(F)(F)F (stereo not drawn)  -9.551%
16. CC(c1cccnc1)N1CCN(C(=O)NCc2cnn(C)c2)CC1 (stereo not drawn)  -9.128%
17. CCN(Cc1ccc(C#N)cc1F)C(=O)CN(C)CC(N)=O  -8.702%
18. N[C@H]1CN(C(=O)Cc2cc(F)cc(Cl)c2)C[C@@H]1C1CC1  -8.09%
19. Cc1cnccc1NC(=O)CCc1ccsc1  -8.034%
20. Nc1nc(CN2CCCC(Cn3cncn3)C2)nc2ccccc12 (stereo not drawn)  -7.621%
21. CC(C)n1cc(CN2CCCN(C(=O)c3ccnn3C)CC2)cn1  -7.528%
22. Cc1nc(CN2CCN(Cc3cc4n(n3)CCNC4)CC2)cs1  -7.4%
23. CC(C)(C)c1nnc(CN2CCOC(Cn3cccn3)C2)o1 (stereo not drawn)  -7.281%
24. CN(C)Cc1cn(CC2CCCN(c3nccc4occc34)C2)nn1 (stereo not drawn)  -7.203%
25. COc1ccc(CC(=O)N(C)C2CCN(C)C2=O)cc1F (stereo not drawn)  -7.072%
26. COC[C@@H]1CC[C@H]2[C@H](CCN2C(=O)c2ccncc2F)O1.O=C(O)C(F)(F)F  -6.773%
27. CCNC(c1ccc(OC)cc1)c1cccnc1 (stereo not drawn)  -6.571%
28. CCOC[C@H]1CC[C@H]2[C@H](CCN2S(=O)(=O)Cc2ccccc2)O1  -6.562%
29. CC(NCc1cccc(S(=O)(=O)N(C)C)c1)c1cccnc1 (stereo not drawn)  -5.764%
30. Cc1cc(I)cnc1NC(=O)C(C)(C)C  -4.531%
31. CCNC(c1cccnc1)c1ccc(F)c(F)c1 (stereo not drawn)  -4.502%
32. CC(C)CCC(=O)N1CCN(C(=O)c2ccc(-n3cccn3)cc2)CC1  -3.976%
33. Cn1nnc2c1C(COCc1ccccn1)CN(C(=O)c1cccs1)C2.O=C(O)C(F)(F)F (stereo not drawn)  -3.747%
34. CC(NCCCC#N)c1ccc(-c2cccnc2)cc1 (stereo not drawn)  -3.574%
35. CCN(C(c1cccnc1)c1ccc(F)cc1F)S(C)(=O)=O (stereo not drawn)  -3.142%
36. c1ccc2oc(CCCN3CCOC(Cn4cccn4)C3)nc2c1 (stereo not drawn)  -3.137%
37. c1coc(-c2nnc(CN3CCOC(Cn4cccn4)C3)o2)c1 (stereo not drawn)  -1.801%
38. Cc1cc(CN(C)C(=O)CNS(=O)(=O)c2cccs2)no1  -1.596%
39. COc1ccc(Cl)cc1-c1cc(NC(=O)C2COCCO2)[nH]n1 (stereo not drawn)  -1.485%
40. CCOCC(=O)NCC1Cn2nnc(-c3cccc(F)c3)c2CO1 (stereo not drawn)  -1.189%
41. CN(C)C(=O)N1Cc2nnn(C)c2C(COCc2cccnc2)C1.O=C(O)C(F)(F)F (stereo not drawn)  -1.037%
42. CNC(=O)c1cc2c(nc1NCC(C)C)CCN(S(=O)(=O)C1CC1)CC2  -0.7375%
43. COC(=O)CN(C(=O)c1ccc(Cl)cn1)c1cccc(F)c1  -0.7063%
44. O=C(c1cccc(-n2cccn2)c1)N1CCOC(CCO)C1 (stereo not drawn)  -0.5625%
45. CC(Cc1ccsc1)NC(=O)c1cc(N2CCNC2=O)ccc1F (stereo not drawn)  -0.338%
46. CC(C)n1cc(CN2CCCN(C(=O)C3(C)CCOCC3)CC2)cn1  -0.3166%
47. O=C(NCc1ccccc1-n1cccn1)N1CCN2CCCCC2C1 (stereo not drawn)  -0.3123%
48. CCOCCN(C)C(c1cccnc1)c1ccc(F)cc1F (stereo not drawn)  -0.1699%
49. CCOC[C@H]1CC[C@H]2[C@H](CCN2C(=O)c2ccncc2F)O1.O=C(O)C(F)(F)F  0.195%
50. CCOCC(=O)N1Cc2nnn(C)c2C(COCc2ccccn2)C1.O=C(O)C(F)(F)F (stereo not drawn)  0.961%
51. CCNC(c1cccnc1)c1cc(C)cc(C)c1 (stereo not drawn)  1.12%
52. O=c1[nH]c(CCN2CCCC(Cn3cncn3)C2)nc2ccccc12 (stereo not drawn)  2.487%
53. Cc1[nH]c2c(F)cccc2c1CC(=O)N1CCC(NS(C)(=O)=O)CC1  3.004%
54. CCN(CC)c1ccc(C(=O)N(C)Cc2c(C)noc2C)cn1  3.136%
55. CCn1ccnc1CN1CCCC(N(C)CCc2ccccc2)C1 (stereo not drawn)  3.806%
56. CC(C)(C)n1ncc2c(=O)[nH]c(NC3CC=CC3)nc21  3.92%
57. CCc1nc(CN2CCCN(C(=O)C3CCOC3)CC2)cs1 (stereo not drawn)  3.952%
58. COCCCC1(C(=O)O)CCCN(C(=O)c2ccc(C(C)C)[nH]c2=O)C1 (stereo not drawn)  4.25%
59. CCN(C(=O)C(C)C)C(c1cccnc1)c1ccc2c(c1)CCO2 (stereo not drawn)  4.729%
60. Cc1csc(N2CCN(C(=O)Cc3ccsc3)CC2)n1  4.933%
61. Cc1cnn(CC2CN(CCS(=O)(=O)c3ccccc3)CCO2)c1 (stereo not drawn)  5.078%
62. Cc1cc(NC(=O)CCc2ccsc2)n(C)n1  5.21%
63. CCc1ncc(C(=O)N2CCCOC(Cn3cccn3)C2)cn1 (stereo not drawn)  5.482%
64. CCN(C(c1cccnc1)c1ccc(F)c(F)c1)S(C)(=O)=O (stereo not drawn)  5.552%
65. CS(=O)(=O)N1CCC(Oc2ccc(C(=O)NC3CCOC3)cc2Cl)CC1 (stereo not drawn)  6.025%
66. COC[C@@H]1CC[C@H]2[C@H](CCN2S(=O)(=O)c2ccc(F)cc2)O1  6.066%
67. Cc1nn(-c2ccccc2)cc1C(=O)N1CCCN2CCCC2C1 (stereo not drawn)  6.19%
68. Cc1cnn(CC2CN(CCCS(=O)(=O)N(C)C)CCO2)c1 (stereo not drawn)  6.483%
69. CC[C@H]1COCCN1C(=O)c1ccc(OC)c(N2CCOCC2)c1  7.42%
70. CCc1cnc(NCC(C)Oc2cccnc2)nc1 (stereo not drawn)  7.623%
71. CCC(Nc1ncccn1)c1cccnc1 (stereo not drawn)  8.55%
72. c1ccc(-c2noc(CN3CCOC(Cn4cccn4)C3)n2)nc1 (stereo not drawn)  10.47%
73. CC(C)c1nnc2n1CCN(c1nc3ccccc3o1)C2  11.04%
74. CCc1nnsc1C(=O)N(C)Cc1ccco1  13.36%
75. N#Cc1ccc(N2CCCC2Cn2cccn2)nc1 (stereo not drawn)  15.37%
76. NCC1Cc2cccc(-c3ccc(O)c(F)c3)c2O1 (stereo not drawn)  16.35%
77. CC(C)Cc1nc(OCC(N)=O)c(C#N)c2c1CCC2  34.66%
78. CCNC(c1ccc(Cl)cc1)c1cccnc1 (stereo not drawn)  74.82%
79. CCNC(c1ccc(C(C)C)cc1)c1cccnc1 (stereo not drawn)  85.86%
80. c1ccc2oc(CN3CCOC(Cn4cccn4)C3)nc2c1 (stereo not drawn)  90.04%
81. CCN(CC)C1CCN(C(=O)c2cc(-n3cccn3)ccc2Cl)CC1  93.46%
82. CCNC(c1ccc(CC)cc1)c1cccnc1 (stereo not drawn)  93.88%
83. Cc1ccc(CN2Cc3nnn(C)c3C(COCc3ccccn3)C2)s1.O=C(O)C(F)(F)F.O=C(O)C(F)(F)F (stereo not drawn)  95.33%
84. CCNC(c1cccnc1)c1ccc(F)c(C)c1 (stereo not drawn)  95.54%
85. O=C(c1cc(-n2cccn2)ccc1Cl)N1CCC(N2CCCC2=O)CC1  95.9%
86. c1ccc2oc(CCCN3CCCC(Cn4cncn4)C3)nc2c1 (stereo not drawn)  99.07%
87. CCNC(c1ccc(C)cc1)c1cccnc1 (stereo not drawn)  100.9%
88. CCNC(c1cccnc1)c1ccc(F)cc1F (stereo not drawn)  101.5%
89. CC(C)n1cc(CN2CCCN(C(=O)C3CCOC3)CC2)cn1 (stereo not drawn)  103.2%
90. CCOC[C@@H]1CC[C@H]2[C@H](CCN2C(=O)c2ccncc2F)O1  103.3%
91. CCNC(c1ccc(Br)cc1)c1cccnc1 (stereo not drawn)  106.3%
92. Cc1cnn(CC2CN(Cc3nc4ccccc4n3C)CCO2)c1 (stereo not drawn)  109.8%
93. Cc1ccc(CN2Cc3nnn(C)c3C(COCc3ccccc3)C2)s1.O=C(O)C(F)(F)F (stereo not drawn)  113.4%
94. COC[C@H]1CC[C@H]2[C@H](CCN2C(=O)c2ccncc2F)O1  114.1%
95. O=C(c1cc(-n2cccn2)ccc1Cl)N1CCCC(N2CCCC2)C1 (stereo not drawn)  114.1%
96. c1ccc2oc(CCCN3CCOC(Cn4cncn4)C3)nc2c1 (stereo not drawn)  115.2%
97. CC(C)n1cc(CN2CCCN(C(=O)C3CCCN3C)CC2)cn1 (stereo not drawn)  115.6%
98. Cc1cnn(CC2CN(CCCc3nc4ccccc4o3)CCO2)c1 (stereo not drawn)  130.7%
99. Cc1cnn(CC2CN(Cc3nc4ccccc4o3)CCO2)c1 (stereo not drawn)  139.9%
100. Cc1csc(C(Cc2ccsc2)NC(=O)c2cc(=O)n(C)c(=O)n2C)n1 (stereo not drawn)  142.4%
101. c1cnn(CC2CN(Cc3nnc(C4CC4)o3)CCO2)c1 (stereo not drawn)  144.3%
102. Cn1c(C(=O)NC(Cc2ccsc2)c2cccnc2)cc(=O)n(C)c1=O (stereo not drawn)  166.4%
103. Cn1c(=O)cc(C(=O)NC(Cc2ccsc2)c2cccnc2)[nH]c1=O (stereo not drawn)  175.1%
